# Screening data (PubChem)
# BAZ2B inh: qHTS Assay for Inhibitors of BAZ2B. Bromodomain adjacent to zinc finger domain protein 2B (Homo sapiens), Q9UIF8. AlphaScreen BAZ2B-H3K14Ac peptide displacement. Potency, µM (titrated, usually from 114 µM), without a hit: top-dose activity change, negative = inhibition, hits mostly inhibitors. 360,000 tested, 4.4% active; further: on the % scale 0 is the no-effect control and ±100 the full control effect; nearly all actives have a fitted effect of over 60% in size
#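 AlphaScreen displacement of biotin-H3(5-23)K14Ac peptide (50 nM final) from BAZ2B (50 nM final) in PBS pH 7.4, 0.01% Tween-20; complex preformed 30 min RT, then compounds (top 110 uM) 30 min RT, beads 20 min dark.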
# HP1b chromo inh: HTS for Inhibitors of HP1-beta Chromodomain Interactions with Methylated Histone Tails. Potency, µM (highest dose often 114 µM), for inactives: at the highest dose activity change, negative = inhibition, usual class: inhibitors. AlphaScreen HP1-beta / biotin-H3K9me3 peptide binding. Chromobox protein homolog 1 (Homo sapiens), P83916. AID 540317, 2011. 390,000 tested, 0.56% active; further: nearly all actives have a fitted effect of over 70% in size
# Target sequence (P83916 whole entry, looked up): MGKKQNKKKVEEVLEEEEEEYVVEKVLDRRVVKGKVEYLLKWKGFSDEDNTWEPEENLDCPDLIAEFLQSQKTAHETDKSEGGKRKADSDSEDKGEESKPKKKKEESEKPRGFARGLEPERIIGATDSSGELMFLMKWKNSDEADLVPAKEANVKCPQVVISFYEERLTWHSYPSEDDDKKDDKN
#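 AlphaScreen: HP1-beta (50 nM) preformed 30 min with biotin-H3(1-18)K9me3 peptide (50 nM) in PBS pH 7.4, 0.01% Tween-20. Compound added for 30 min at RT, then streptavidin donor/nickel chelate acceptor beads (10 ug/mL) for 30 min.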
# G9a inh: qHTS Assay for Inhibitors of Histone Lysine Methyltransferase G9a | Histone-lysine N-methyltransferase EHMT2 (Homo sapiens), Q96KQ7 | G9a H3K9 monomethylation, AlphaScreen, 2 h | Potency, µM (highest dose often 102 µM), for the others: at the top dose activity, negative = inhibition, hits mostly inhibitors | 350,000 tested, 8.8% active | AID 504332, 2011; further: on the % scale 0 is the no-effect control and ±100 the full control effect; nearly all actives have a fitted effect of over 75% in size
# Target sequence (Q96KQ7 913-1193 limits assumed): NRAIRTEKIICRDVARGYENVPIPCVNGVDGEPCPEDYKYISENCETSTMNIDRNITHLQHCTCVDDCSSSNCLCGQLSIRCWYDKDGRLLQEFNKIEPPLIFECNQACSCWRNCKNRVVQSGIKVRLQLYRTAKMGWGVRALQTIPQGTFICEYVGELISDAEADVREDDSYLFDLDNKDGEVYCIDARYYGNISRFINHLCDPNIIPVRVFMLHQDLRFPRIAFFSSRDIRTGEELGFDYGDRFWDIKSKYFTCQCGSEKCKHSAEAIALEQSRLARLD
#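 AlphaScreen detection with an anti-monomethyl H3K9 antibody quantified product after a 2 h room-temperature reaction containing 500 nM biotinylated H3K9 peptide, 20 µM SAM and 20 nM enzyme, which had been preincubated 15 min with compound.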
# GLS inh: qHTS for Inhibitors of Glutaminase (GLS). 410,000 tested, 0.21% active. GLS enzymatic activity, qHTS titration. Potency, µM (series often up to 45.5 µM), for the others: at the top dose activity change, negative = inhibition, hits mostly inhibitors; further: on the % scale 0 is the no-effect control and ±100 the full control effect
#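 Two-point fluorescence kinetic (t0, 30 min RT) for hKGA; glutamate detected via glutamate oxidase–HRP–Amplex Red. Substrate: 1 mM L-glutamine solution; buffer 45 mM KH2PO4, pH 8.2.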
# JMJD2A Tudor inh: qHTS Assay for Inhibitors of JMJD2A-Tudor Domain. Lysine-specific demethylase 4A (Homo sapiens), O75164. AlphaScreen JMJD2A-Tudor / H3K4me3 peptide binding. Potency, µM (top dose mostly 114 µM), for inactives: at the top dose activity change, negative = inhibition, most hits filed as inhibitors. 390,000 tested, 4.4% active. AID 504339, 2011; further: on the % scale 0 is the no-effect control and ±100 the full control effect; nearly all actives have a fitted effect of over 50% in size
# * = called active by the depositor; ? = inconclusive; . = no result shown; [ ] = another dose, or the depositor's remark. In the library only some 10% were active in any assay of this set; here they are far more common. The call rests on the fitted dose curve; in most records, active means well fitted curve in the direction sought with a large enough effect; inconclusive means small, poorly fitted or top-dose-only effect, or another doubt; inactive means no such curve, though single readings can be large; an effect the other way counts as inactive or inconclusive. Potency means the concentration at half of the fitted maximal effect.
SMILES,BAZ2B inh,HP1b chromo inh,G9a inh,GLS inh,JMJD2A Tudor inh
O=C(Nc1ccccc1N1CCCCC1)c1ccc(Cl)c([N+](=O)[O-])c1,?,-18%,35µM*,-5%,?
CC1CCN(c2oc(Cc3cccc4ccccc34)nc2C#N)CC1,?,?,8.9µM*,11%,?
COc1ccccc1N1CCN(C(=O)COc2ccc(S(=O)(=O)NC(C)(C)C)cc2)CC1,1%,.,13%,.,.
CC(=O)c1ccc2c(c1)C1C=CCC1C(C(=O)O)N2 (centres undefined),6.3µM*,20µM*,-174%[12.7 µM],2.5µM*,6.3µM*
O=C(Nc1ccc(N2CCOCC2)c(Cl)c1)c1cccc(-n2cnnc2)c1,-5%,17%,21%,2%,-11%
CS(=O)(=O)N(CC(=O)NCCc1ccccc1)C1CCCCC1,-2%,24%,?,8%,-3%
O=C1/C(=C/c2ccccc2F)SC(=S)N1CCC(=O)N1CCCCC1CCO (centres undefined),?,-17%,.,-5%,?
COc1ccc(S(=O)(=O)N2CCOC2CNC(=O)C(=O)NCCCn2ccnc2)cc1OC (centres undefined),22µM*,63%,14%,-1%,-21%
CN(C)c1ccc(-c2nc3ccccn3c2/N=C/c2ccc(Br)cc2)cc1,11µM*,?,10µM*,1%,45µM*
CCCCC1CCC(C(=O)N(CCC(C)C)c2c(N)n(CCCC)c(=O)[nH]c2=O)CC1 (centres undefined),.,.,.,11%,.
CC(CC(=O)c1ccccc1)=NCC(O)CN=C(C)CC(=O)c1ccccc1 (centres undefined),.,.,.,0%,.
CC(C)OCCCNC1=C(Cl)C(=O)c2ccccc2C1=O,10µM*,35µM*,.,3%,40µM*
O=C(Nc1nnc(-c2ccco2)o1)c1ccc(S(=O)(=O)N2CCCCC2)cc1,.,.,.,1%,.
N#Cc1cccc(NC(=O)Nc2cccs2)c1,-7%,-13%,79µM*,3%,-32%
Cc1nc2ccn(Cc3cccs3)c(=O)c2cc1C(=O)N1CCN(c2ccccc2)CC1,-26%,18%,-8%[59 µM],15%,-24%
COc1ccc(OC)c(NC(=O)c2c(NCc3ccc(C)o3)sc3c2CCC(C)C3)c1 (centres undefined),?,?,11µM*,-13%,32µM*
CCCSc1ncc(Cl)c(C(=O)Nc2nc3ccc(C)cc3s2)n1,-3%,46%,8%[59 µM],6%,-2%
CCN(CCCNC(=O)c1cn(CC)c2ccc(S(=O)(=O)N(C)C)cc2c1=O)c1cccc(C)c1,?,-19%,35µM*,23%,?
Cc1occc1C(=O)Nc1c(F)c(F)c(F)c(F)c1F,18%,-21%,14µM*,-3%,1%[11.4 µM]
COc1cc(OC)cc(-c2nc3nc(C)c(CCC(=O)Nc4ccc(F)cc4F)c(C)n3n2)c1,-19%,28%,-31%[59 µM],-4%,-20%
CC(C)CCOP(=O)(c1ccc(N(C)C)cc1)C(Nc1ccccc1)c1ccc(N(C)C)cc1 (centres undefined),?,-19%,14µM*,2%,45µM*
Cn1c(=O)c2c(SCC(=O)NCc3ccco3)nc(-c3ccccc3)nc2n(C)c1=O,2%,21%[57 µM],-3%[59 µM],0%,6%
Cn1c(=O)c2c(ncn2CC(=O)N/N=C/C=C/c2ccccc2)n(C)c1=O,-1%,16%,?,8%,40µM*
Cc1ccc(CNC(=O)CS(=O)Cc2nc(-c3cccs3)oc2C)cc1 (centres undefined),-5%,20%,50µM*,1%,-26%
O=C(Nc1nnc(-c2ccncc2)o1)c1ccc2ccccc2c1,79µM*,38%,6%,8%,-22%
SMILES,BAZ2B inh,HP1b chromo inh,G9a inh,GLS inh,JMJD2A Tudor inh
O=C(OCCN1CCCCC1)c1ccc(Cl)cc1,-7%,34%,-3%[12.7 µM],-7%,-2%
Cc1ccc([N+](=O)[O-])cc1NC(=O)/C=C/C(=O)O,79µM*,27%,-9%[12.7 µM],0%,-16%
Cc1cc(C)nc(Nc2ccc(N3CCCC3)cc2)n1,28µM*,?,?,8%,35µM*
CCN(CC)CCNC(=O)c1ccc(NC(=O)C2CCN(c3ncnc4sc(C)c(C)c34)CC2)cc1,-14%,-7%,.,2%,-27%
COc1ccc(C2c3ccccc3Oc3ncn(CCN4CCOCC4)c(=N)c32)cc1OC (centres undefined),.,.,.,.,-35%
COc1ccc(N(CC(=O)O)S(=O)(=O)c2ccc(C)cc2)cc1Cl,-17%,19%,.,5%,-8%
C[C@H]1CN([C@@H](C)CO)C(=O)CCCn2nncc2CO[C@@H]1CN(C)S(=O)(=O)c1ccc(-c2ccccc2)cc1,.,.,.,-4%,.
Cc1nn(C)c(Oc2cccc(C(F)(F)F)c2)c1C#N,0%,47%,9%,?,2%
CNCC(=O)NC(CCCN=C(N)N)C(=O)NC(C(=O)NC(Cc1ccc(O)cc1)C(=O)NC(C(=O)NC(Cc1cnc[nH]1)C(=O)N1CCCC1C(=O)NC(C)C(=O)O)C(C)C)C(C)C (centres undefined),.,.,?,13%,.
C=C(C)Cn1c(=O)c2c(nc3n2CCCN3CCc2ccccc2)n(C)c1=O,-22%[57.1 µM],4%,47%,10%,-26%
COC(=O)CSc1nnc([C@H](Cc2ccccc2)NC(=O)OC(C)(C)C)o1,2%,26%,18%,1%,13%
O=C(CCNS(=O)(=O)c1ccccc1F)N1CCN(C/C=C/c2ccccc2)CC1,8%,1%,-8%[0.501 µM],3%,-20%
O=c1cc(-c2ccccc2Cl)oc2cc(O)cc(O)c12,-23%,22%,45µM*,11%,-18%
CCCOCc1ccc(O)c2ncccc12,13µM*,35%,20%[59 µM],8%,56µM*
Cc1ccc(NC(=O)N2CCN(C(=O)c3nsc4ccccc34)CC2)cc1C,-4%,18%[57 µM],8%[59 µM],4%,-22%
CCc1cc(C(=O)Nc2sc(C)c(CC)c2C#N)no1,0%,-10%,2.5µM*,1%,0%
COc1cccc(CN2CCN(C(=O)c3cccc4ccccc34)CC2)c1OC,56µM*,20µM*,?,2%,4µM*
Oc1[nH]c2ccccc2c1C=Nc1ccc2c(c1)OCCO2,35µM*,-7%,-5%,2%,?
CCCN(C(=O)c1sc2nc3n(c(=O)c2c1C)CCCC3)c1ccccc1C,?,26%,?,9%,-30%
COc1ccc(C(=O)C2CCCN(C(=O)c3ccc(CSC)o3)C2)cc1F (centres undefined),-33%,10%,32µM*,-1%,-32%
CCOc1ccc(OCCC(=O)Nc2ccc(N3CCOCC3)cc2N2CCOCC2)cc1,.,.,.,10%,.
CC1CN(C(=O)/C=C/c2ccccc2[N+](=O)[O-])CC(C)O1 (centres undefined),-14%,23%[57 µM],-4%,-4%,10µM*
